PglD DTNB – blocks C. jejuni PglD acetyltransferase activity | purified PglD enzyme, DTNB colorimetric CoA detection | inhibition, % at 12.5 µM | 360,000 tested, 0.098% active; in the data active means inhibition above about 16%, passing the limit was not always enough
PDI inh – PDI (human) enzyme inhibition. AID 588391. PDI insulin aggregation turbidity, A650, 90 min. 350,000 tested, 0.052% active. inhibition, % at 10 µM. P07237;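 active means mean inhibition across replicates of 30% or more, whatever share of single replicates reach that level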
PGC1a acetyl inh – modulators of PGC1a acetylation; AID 651687; 350,000 tested, 0.17% active; inhibition, % at 15.6 µM; U2OS PGC1a acetylation, AlphaScreen anti-acetyl-lysine; with virally co-expressed GCN5 acetyltransferase;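 active means every replicate shows inhibition of at least 40%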;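 further: 0% = neutral control wells and 100% = positive control wells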
ERAP1 inh – ERAP1 (human) enzyme inhibition | inhibition, % at 10.7 µM | 340,000 tested, 0.15% active | recombinant ERAP1, Leu-AMC fluorescence, 60 min | AID 652197 | Q9NZ08;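 active means mean replicate inhibition of at least 30%, or all replicates individually reaching that 30% level; inactive means mean below 30% and not every replicate reaching it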;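 further: 0% = neutral control wells and 100% = L-leucinethiol positive control wells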
CaV13 FRET inh – Disruptors of the CACNA1D IQ motif to Ca2+-dependent inactivation inhibitor domain association, primary screening, Förster resonance energy transfer in intact living … | HEK cells, CFP/YFP FRET ICDI-IQ, plate reader, 10 min; percent FRET-ratio fall versus neutral wells | inhibition, % at 12.3 µM | 340,000 tested, 0.098% active | AID 743397;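 active means mean replicate inhibition of at least 30% and at least 1% of replicates passing that level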;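 further: 0% = median of the neutral control wells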
ERp5 inh – inhibitors of human ERp5 | ERp5 insulin aggregation, absorbance 650 nm, 90 min | 350,000 tested, 0.05% active | inhibition, % at 9.99 µM;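 active means mean replicate inhibition above about 25%, with every replicate also reaching it, limit read from the data, passing the limit was not always enough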
Numbers without * were called inactive. In the library only some 0.46% were active in any assay of this set; here they are far more common.

For CN(C)C(=O)C[C@@H]1CC[C@@H]2[C@H](COC[C@H](O)CN2C(=O)C2CCCC2)O1 the results were PglD DTNB 2 and PGC1a acetyl inh 4.
Screening C=CCn1nnnc1SCC(=O)Nc1cccc(C(F)(F)F)c1 returned PglD DTNB -1, PDI inh -2, PGC1a acetyl inh 1, ERAP1 inh 103*, CaV13 FRET inh -6 and ERp5 inh 5.
Cc1nc2ccccc2n1C(C)c1ccccc1 (stereo not given) was read as PglD DTNB -3, PDI inh -5, ERAP1 inh -5, CaV13 FRET inh -19 and ERp5 inh 2.
`Cc1oc2c(c(C)cc3oc(=O)c(CC(=O)N[C@H](C(=O)O)C(C)C)c(C)c32)c1C` gave PglD DTNB 4, PDI inh 2, ERAP1 inh 35*, CaV13 FRET inh -5 and ERp5 inh 3.
`CCOc1ccccc1-n1nnnc1SCC(=O)NC(=O)Cc1ccccc1` gave PglD DTNB -7, PDI inh -9, PGC1a acetyl inh 1, ERAP1 inh 33*, CaV13 FRET inh -6 and ERp5 inh 4.
`O=S(=O)(Nc1cccc(-c2cn3c(n2)SCC3)c1)c1ccccc1F` gave PglD DTNB -3, PDI inh 26, PGC1a acetyl inh 1, ERAP1 inh 37* and ERp5 inh 3.
For OCCN(Cc1ccccc1)CC1CCCCC1 the results were PglD DTNB 0, PDI inh 1, PGC1a acetyl inh 57* and CaV13 FRET inh -8.
Screening COC(=O)[C@]1(C)CCC[C@@]2(C)C3CC[C@@]4(C)C[C@]3(CCC21)CC(=O)N4 (stereo not given in full) returned PglD DTNB -1, PDI inh 4, ERAP1 inh 0, CaV13 FRET inh -9 and ERp5 inh -2.
Screening CCOc1ccc(Nc2nc(NCc3ccco3)nc(N)c2[N+](=O)[O-])cc1 returned PDI inh -5, PGC1a acetyl inh 72*, ERAP1 inh -4, CaV13 FRET inh -4 and ERp5 inh -4.
`c1csc(CNc2ncnc3ccc(-c4ccoc4)cc23)c1` gave PglD DTNB 1, PDI inh 2, PGC1a acetyl inh 50*, ERAP1 inh -7, CaV13 FRET inh 11 and ERp5 inh 4.
Screening CCN(CC(=O)Nc1ccccc1C(F)(F)F)C(=O)Cn1c(=O)cnc2ccccc21 returned PglD DTNB -2, PDI inh 2, ERAP1 inh 32*, CaV13 FRET inh -6 and ERp5 inh -2.
Screening CO[C@H]1CN(C)C(=O)c2ccc(NS(=O)(=O)c3ccccc3Cl)cc2OC[C@@H](C)NC[C@H]1C returned PGC1a acetyl inh 2.
For N=c1c(C(=O)NCC2CCCO2)cc2c(=O)n3ccccc3nc2n1C1CCCCC1 (stereo not given) the results were PglD DTNB 1, PDI inh -7, PGC1a acetyl inh 5, ERAP1 inh 121*, CaV13 FRET inh 8 and ERp5 inh 6.
Screening CC1CCCN(C(=O)COc2ccc3c(c2)OCO3)C1 (stereo not given) returned PglD DTNB 1, PDI inh 0, PGC1a acetyl inh -2, ERAP1 inh -1, CaV13 FRET inh -5 and ERp5 inh 0.
Cc1cccn2c(=O)c3cc(C#N)c(=N)n(Cc4cccnc4)c3nc12 was read as PglD DTNB 3, PDI inh 10, PGC1a acetyl inh 7 and CaV13 FRET inh 0.
`COc1ccc(C(=O)N/N=C/c2c(CO)cnc(C)c2O)cc1` gave PDI inh -2, ERAP1 inh 33*, CaV13 FRET inh -4 and ERp5 inh 1.
Screening CC(=O)NC(Cc1c[nH]c2ccccc12)C(=O)OCC(=O)N1CCN(S(=O)(=O)c2ccc(Cl)cc2)CC1 (stereo not given) returned PglD DTNB 0, PDI inh 32*, PGC1a acetyl inh -1, ERAP1 inh 2, CaV13 FRET inh -5 and ERp5 inh -8.
CC(C)C#Cc1ccc([C@@H]2[C@H](CO)N3C(=O)CN(C(=O)NC4CCCC4)C[C@@H]23)cc1 was read as PGC1a acetyl inh 107*, ERAP1 inh -1 and ERp5 inh 5.
Screening O=C(C1=NN(c2ccccc2)C2C(=O)N(c3ccccc3)C(=O)C12)c1ccccc1 (stereo not given) returned PDI inh 10, ERAP1 inh 0, CaV13 FRET inh active and ERp5 inh -2.
Screening C[C@H]1CN([C@@H](C)CO)C(=O)c2cccc(NC(=O)c3ccc(-c4nccs4)cc3)c2O[C@H]1CN(C)C returned PglD DTNB 1, PGC1a acetyl inh 8, ERAP1 inh 1 and ERp5 inh 2.
`CSc1nc2nccc(-c3ccc(Cl)cc3)n2n1` gave PglD DTNB 6, PDI inh -5, PGC1a acetyl inh 5 and CaV13 FRET inh -6.
`COC(=O)c1ccc(CN2CC(=O)N3[C@H](CO)[C@H](c4ccc(-c5cccnc5)cc4)[C@H]3C2)cc1` gave PGC1a acetyl inh -3, ERAP1 inh -1 and ERp5 inh 2.
For CCC1=NN2C(=N)/C(=C/c3cc(C)n(Cc4ccccc4)c3C)C(=O)N=C2S1 the results were PDI inh 20, CaV13 FRET inh -19 and ERp5 inh 0.
For COc1ccc(C(=O)N/C(=C/c2cccs2)C(=O)NC(C)(C)C)cc1OC the results were PglD DTNB -1, PDI inh 7, PGC1a acetyl inh 67*, ERAP1 inh -1, CaV13 FRET inh -4 and ERp5 inh -2.
For N#C[C@H]1[C@@H](c2ccccc2C2=CCCCC2)[C@H](CO)N1S(=O)(=O)c1cccc(F)c1 the results were PGC1a acetyl inh -20.
`COc1cc(N2C(=O)C=CC2=O)c(OC)cc1Cl` gave PglD DTNB 3, PDI inh 3, PGC1a acetyl inh -21, ERAP1 inh 35*, CaV13 FRET inh -18 and ERp5 inh 0.
For Nc1ccccc1SC(CC(=O)c1ccccc1)c1cccc([N+](=O)[O-])c1 (stereo not given) the results were PglD DTNB 5, PDI inh 56*, PGC1a acetyl inh -11, ERAP1 inh -1, CaV13 FRET inh -6 and ERp5 inh 5.
Screening N=c1oc2cc(O)ccc2cc1C(=O)Nc1ccc(Br)cc1 returned PglD DTNB -1, PDI inh 5, ERAP1 inh -5, CaV13 FRET inh active and ERp5 inh 0.
Screening Cc1ccccc1S(=O)(=O)NC(=O)C1(C)CCN1C(=O)CCc1cccs1 (stereo not given) returned PglD DTNB 3, PDI inh 3, PGC1a acetyl inh 6, ERAP1 inh 4, CaV13 FRET inh -4 and ERp5 inh 0.
Screening Cn1cnc(S(=O)(=O)Nc2ccc(OC(F)(F)F)cc2)c1 returned PDI inh -2, PGC1a acetyl inh 15, ERAP1 inh 2, CaV13 FRET inh active and ERp5 inh -1.
`COc1ccc(CNC(=O)C[C@H]2C=C[C@H](NC(=O)CN(C)C)[C@H](CO)O2)cc1` gave PglD DTNB -2, PGC1a acetyl inh 5, ERAP1 inh 1 and ERp5 inh 2.

Assay outcomes deposited in PubChem BioAssay by Broad Institute.
